Data on 40 compounds can be found in PubChem BioAssay.

Potency and affinity values are given separately. Calls of active or inactive are those of the source.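 Rule for the calls, unless noted: active = fitted dose curve reaches 40% lysis signal rise at or below the highest valid concentration tested for that sample; inconclusive = flat fit between 30% and 70%, or poor curve fit; inactive = signal falls, stays flat within 30%, or no crossing.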

The first experiment is described as follows: C. neoformans lysis by adenylate kinase leakage – AK release luminescence, cherry-picks, dose response (AID 687000).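 Note: luminescent detection of adenylate kinase leaking from lysed yeast.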 As to conditions: 4 h, 100% = twice the neutral-control signal; series mostly up to 15 µM.
On to `COc1ccc(N(C)C(=O)c2cn(CC(C)C)c(=O)c3cc(OC)c(OC)cc23)c(OC)c1`, for which the result was inactive.

As for `Cc1ccc(S(=O)(=O)N[C@H]2CC[C@H](CC(=O)NCc3ccccc3F)O[C@H]2CO)cc1`, the result was inactive.

`Cc1ccc(NC(=O)C2CCC(=O)N2)cc1C` (stereo not given): the compound was called inactive.

Regarding `O=C(c1ccco1)N1N=C(c2cccs2)CC1c1ccco1` (stereo not given), the result was inactive.

On to `O=C(CN(c1ccccc1)S(=O)(=O)c1ccccc1)Nc1ccc(F)cc1`, for which the compound was called inactive.

Turning to `CCOC(=O)CSc1ncnc2c1cnn2-c1ccc(Cl)cc1`, the compound was classed as inactive.

With `CCC(C)N(C(=O)CSc1ncnc2c1cnn2-c1ccccc1)C1CCS(=O)(=O)C1` (stereo not given), the compound was classed as inactive.

For `O=C(NC(=S)Nc1ccccc1[N+](=O)[O-])c1ccccc1`, the compound was classed as inactive.

Take `O=C(C[C@@H]1CC[C@@H]2[C@H](COC[C@@H](O)CN2C(=O)Nc2ccc(Cl)cc2)O1)NC1Cc2ccccc2C1`: the compound was classed as inactive.

`C[C@H](NC(=O)C[C@@H]1C=C[C@H](NC(=O)CN2CCOCC2)[C@H](CO)O1)c1ccccc1`: the result was inactive.

Regarding `Cc1cccc(C)c1NC(=O)C1(C)CCC(=O)N1CCCn1ccnc1` (stereo not given), the call was inactive.

On to `Cc1cc(C(=O)Nc2cccc3c2O[C@@H](CN(C)S(=O)(=O)c2ccccc2)[C@@H](C)CN([C@@H](C)CO)C3=O)n(C)n1`, for which the call was inactive.

Consider `O=C(CN(c1ccccc1)S(=O)(=O)c1ccc(F)cc1)N1CCCCCC1`, for which the compound was classed as inactive.

Turning to `Cc1cccc(C)c1NC(=S)NN(Cc1ccccc1)c1ccccc1`, the result was inactive.

Turning to `Cc1cc(OCC(=O)NC(C)c2ccccc2)ccc1[N+](=O)[O-]` (stereo not given), the outcome was inactive.

Turning to `O=S1(=O)CCC(N=Cc2cc(Br)ccc2O)C1` (stereo not given), the outcome was inactive.

With `CNC[C@@H]1OCCCC[C@@H](C)Oc2ccc(NC(=O)NC(C)C)cc2C(=O)N([C@@H](C)CO)C[C@H]1C`, the compound was classed as inactive.

Take `COCCNC(=O)C[C@H]1C=C[C@H](NS(=O)(=O)c2ccc(C)cc2)[C@@H](CO)O1`: the compound was classed as inactive.

For `CCN(CC)C(=O)CSc1ncnc2c1cnn2-c1ccccc1`, the result was inactive.

For the compound `C/C=C/c1ccc([C@@H]2[C@@H](CNC(=O)C3CCC3)N(C(=O)NCCC)[C@H]2CO)cc1`, the result was inactive.

Take `C[C@H](CO)N1C[C@H](C)[C@H](CN(C)CC2CCCCC2)Oc2c(NS(C)(=O)=O)cccc2C1=O`: the result was inactive.

Regarding `COC(=O)C1=C(C)N(Cc2ccc(F)cc2)C(=S)NC1c1cccc(OC)c1` (stereo not given), the result was inactive.

On to `CNC(=O)CN(c1ccccc1)S(=O)(=O)c1ccc(F)cc1`, for which the call was inactive.

Consider `Cc1ccc(NC(=O)C(=O)NCCCN2CCCC2=O)c(C)c1`, for which the compound was classed as inactive.

Take `C[C@H]1CN([C@@H](C)CO)C(=O)c2cc(-c3ccccc3)cnc2O[C@@H]1CN(C)C(=O)c1ccccn1`: the result was inactive.

Take `Cc1ccccc1-n1ncc2c(SCC(=O)NCc3cccs3)ncnc21`: the outcome was inactive.

On to `C[C@@H]1CN([C@H](C)CO)C(=O)Cc2cc(NC(=O)CCCCCC(=O)Nc3ccccc3N)ccc2O[C@H]1CN(C)C(=O)Nc1ccccc1`, for which the result was inactive.

With `COc1ccc(NC(=S)NCc2ccccc2Cl)c(OC)c1`, the outcome was inactive.

With `CC(NC(=O)COc1ccccc1-c1ccccc1)c1ccccc1` (stereo not given), the outcome was inactive.

Turning to `COCC#Cc1ccc2c(c1)O[C@H](CN(C)S(=O)(=O)c1ccc(OC)cc1)[C@H](C)CN([C@H](C)CO)S2(=O)=O`, the compound was classed as inactive.

In the case of `CC(C)NC(=O)Nc1ccc2c(c1)C(=O)N([C@@H](C)CO)C[C@@H](C)[C@@H](CN(C)C(=O)NC1CCCCC1)OCCCC[C@H](C)O2`, the compound was called inactive.

As to `CN1C[C@@H]2C(c3ccc(C(F)(F)F)cc3)C3(c4ccccc4)CC2(C3)[C@H]1c1ccccc1` (stereo not given in full), the call was inactive.

Regarding `O=C(CN(c1ccccc1)S(=O)(=O)c1ccc(F)cc1)NC1CCCCCC1`, the outcome was inactive.

`O=C(NC[C@@H]1[C@@H](c2ccccc2)[C@H](CO)N1C(=O)C1CCC1)NC1CCCC1`: the compound was called inactive.

Consider `CN1c2ccc(-c3ccc(F)cc3)cc2[C@H]2[C@H](CCN2S(=O)(=O)c2cccc(F)c2)[C@H]1CO`, for which the outcome was inactive.

`CCNC(=O)CN(c1ccc(C)cc1)S(=O)(=O)c1ccc(SC)cc1`: the compound was called inactive.

For the compound `CNC(=O)CN(c1ccc(OC)cc1)S(=O)(=O)c1ccc(F)cc1`, the compound was called inactive.

Take `COc1ccc(CN(C)C[C@@H]2OCCCC[C@@H](C)Oc3ccc(NC(=O)c4ccccc4)cc3C(=O)N([C@H](C)CO)C[C@@H]2C)cc1`: the outcome was inactive.

As for `COc1ccc(C#Cc2ccc3c(c2)O[C@H](CN(C)C(C)=O)[C@@H](C)CN([C@@H](C)CO)S3(=O)=O)cc1`, the call was inactive.

`CC(C)Oc1cccc(C(=O)NC(=S)Nc2ccccc2N2CCOCC2)c1`: the call was inactive.

Another experiment is described as follows: viability loss in HepG2 hepatoma cells – cell-based, cherry-picks, set 2, cytotoxicity control, dose response (AID 687002;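 active = a dose-response fit showing signal loss, with half-maximal concentration no higher than twice the top tested dose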). Particulars: ATP luminescence (CellTiter-Glo), 48 h; series mostly up to 26 µM.
Consider `COc1ccc(N(C)C(=O)c2cn(CC(C)C)c(=O)c3cc(OC)c(OC)cc23)c(OC)c1`, for which the compound was called inactive.

Regarding `Cc1ccc(S(=O)(=O)N[C@H]2CC[C@H](CC(=O)NCc3ccccc3F)O[C@H]2CO)cc1`, the result was inactive.

As for `Cc1ccc(NC(=O)C2CCC(=O)N2)cc1C` (stereo not given), the result was inactive.

As to `O=C(c1ccco1)N1N=C(c2cccs2)CC1c1ccco1` (stereo not given), the outcome was inactive.

With `O=C(CN(c1ccccc1)S(=O)(=O)c1ccccc1)Nc1ccc(F)cc1`, the result was inactive.

Take `CCOC(=O)CSc1ncnc2c1cnn2-c1ccc(Cl)cc1`: the compound was classed as inactive.

As for `CCC(C)N(C(=O)CSc1ncnc2c1cnn2-c1ccccc1)C1CCS(=O)(=O)C1` (stereo not given), the call was inactive.

For the compound `O=C(NC(=S)Nc1ccccc1[N+](=O)[O-])c1ccccc1`, the compound was called inactive.

As to `O=C(C[C@@H]1CC[C@@H]2[C@H](COC[C@@H](O)CN2C(=O)Nc2ccc(Cl)cc2)O1)NC1Cc2ccccc2C1`, the compound was called inactive.

With `C[C@H](NC(=O)C[C@@H]1C=C[C@H](NC(=O)CN2CCOCC2)[C@H](CO)O1)c1ccccc1`, the compound was called inactive.

With `Cc1cccc(C)c1NC(=O)C1(C)CCC(=O)N1CCCn1ccnc1` (stereo not given), the result was inactive.

Consider `Cc1cc(C(=O)Nc2cccc3c2O[C@@H](CN(C)S(=O)(=O)c2ccccc2)[C@@H](C)CN([C@@H](C)CO)C3=O)n(C)n1`, for which the compound was classed as inactive.

On to `O=C(CN(c1ccccc1)S(=O)(=O)c1ccc(F)cc1)N1CCCCCC1`, for which the compound was classed as inactive.

For the compound `Cc1cccc(C)c1NC(=S)NN(Cc1ccccc1)c1ccccc1`, the call was inactive.

As for `Cc1cc(OCC(=O)NC(C)c2ccccc2)ccc1[N+](=O)[O-]` (stereo not given), the compound was classed as inactive.

On to `O=S1(=O)CCC(N=Cc2cc(Br)ccc2O)C1` (stereo not given), for which the result was inactive.

For the compound `CNC[C@@H]1OCCCC[C@@H](C)Oc2ccc(NC(=O)NC(C)C)cc2C(=O)N([C@@H](C)CO)C[C@H]1C`, the call was inactive.

In the case of `COCCNC(=O)C[C@H]1C=C[C@H](NS(=O)(=O)c2ccc(C)cc2)[C@@H](CO)O1`, the compound was called inactive.

For `CCN(CC)C(=O)CSc1ncnc2c1cnn2-c1ccccc1`, the call was inactive.

Take `C/C=C/c1ccc([C@@H]2[C@@H](CNC(=O)C3CCC3)N(C(=O)NCCC)[C@H]2CO)cc1`: the compound was classed as inactive.

Consider `C[C@H](CO)N1C[C@H](C)[C@H](CN(C)CC2CCCCC2)Oc2c(NS(C)(=O)=O)cccc2C1=O`, for which the result was inactive.

Turning to `COC(=O)C1=C(C)N(Cc2ccc(F)cc2)C(=S)NC1c1cccc(OC)c1` (stereo not given), the compound was called inactive.

Consider `CNC(=O)CN(c1ccccc1)S(=O)(=O)c1ccc(F)cc1`, for which the compound was called inactive.

With `Cc1ccc(NC(=O)C(=O)NCCCN2CCCC2=O)c(C)c1`, the compound was called inactive.

As to `C[C@H]1CN([C@@H](C)CO)C(=O)c2cc(-c3ccccc3)cnc2O[C@@H]1CN(C)C(=O)c1ccccn1`, the compound was classed as inactive.

Regarding `Cc1ccccc1-n1ncc2c(SCC(=O)NCc3cccs3)ncnc21`, the compound was called inactive.

Consider `C[C@@H]1CN([C@H](C)CO)C(=O)Cc2cc(NC(=O)CCCCCC(=O)Nc3ccccc3N)ccc2O[C@H]1CN(C)C(=O)Nc1ccccc1`, for which the compound was classed as inactive.

On to `COc1ccc(NC(=S)NCc2ccccc2Cl)c(OC)c1`, for which the compound was classed as inactive.

In the case of `CC(NC(=O)COc1ccccc1-c1ccccc1)c1ccccc1` (stereo not given), the outcome was inactive.

As to `COCC#Cc1ccc2c(c1)O[C@H](CN(C)S(=O)(=O)c1ccc(OC)cc1)[C@H](C)CN([C@H](C)CO)S2(=O)=O`, the compound was called inactive.

In the case of `CC(C)NC(=O)Nc1ccc2c(c1)C(=O)N([C@@H](C)CO)C[C@@H](C)[C@@H](CN(C)C(=O)NC1CCCCC1)OCCCC[C@H](C)O2`, the result was inactive.

As for `CN1C[C@@H]2C(c3ccc(C(F)(F)F)cc3)C3(c4ccccc4)CC2(C3)[C@H]1c1ccccc1` (stereo not given in full), the outcome was inactive.

Take `O=C(CN(c1ccccc1)S(=O)(=O)c1ccc(F)cc1)NC1CCCCCC1`: the compound was classed as inactive.

For `O=C(NC[C@@H]1[C@@H](c2ccccc2)[C@H](CO)N1C(=O)C1CCC1)NC1CCCC1`, the result was inactive.

For the compound `CN1c2ccc(-c3ccc(F)cc3)cc2[C@H]2[C@H](CCN2S(=O)(=O)c2cccc(F)c2)[C@H]1CO`, the outcome was inactive.

Regarding `CCNC(=O)CN(c1ccc(C)cc1)S(=O)(=O)c1ccc(SC)cc1`, the compound was called inactive.

With `CNC(=O)CN(c1ccc(OC)cc1)S(=O)(=O)c1ccc(F)cc1`, the result was inactive.

On to `COc1ccc(CN(C)C[C@@H]2OCCCC[C@@H](C)Oc3ccc(NC(=O)c4ccccc4)cc3C(=O)N([C@H](C)CO)C[C@@H]2C)cc1`, for which the call was inactive.

Take `COc1ccc(C#Cc2ccc3c(c2)O[C@H](CN(C)C(C)=O)[C@@H](C)CN([C@@H](C)CO)S3(=O)=O)cc1`: the compound was classed as inactive.

Turning to `CC(C)Oc1cccc(C(=O)NC(=S)Nc2ccccc2N2CCOCC2)c1`, the result was inactive.
